Screens (PubChem)
Most compounds without a hit are left out; they make up all but 17% or so of the library.
DT40 TDP1 CPT: growth inhibition of DT40 Tdp1-/-;hTDP1 cells with camptothecin (screen for TDP1 inhibitors); chicken DT40 Tdp1-/-;hTDP1 cells + 20 nM CPT, ATP luminescence, 48 h; Potency, µM (doses to about 46.2 µM), actives largely listed as inhibitors; hit rate 12% among 420,000; AID 686979; also: nearly all actives have a fitted effect of over 55% in size
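Chicken DT40 Tdp1-/- cells complemented with human TDP1, 400 cells/well, exposed to compounds plus 20 nM camptothecin for at least 48 h at 37 C; viability read as ATP content by CellTiter-Glo luminescence.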
TGFb inhibitor: blocks TGF-b signaling | HepG2 CAGA-GFP TGF-b/SMAD3 reporter, GFP fluorescence, 18 h; TGF-beta stimulated, 500 pg/mL final | Potency, µM (doses to about 46.1 µM), hits mostly inhibitors | hit rate 1.2% among 410,000; also: nearly all actives have a fitted effect of over 65% in size
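Smad-responsive CAGA-GFP expression was quantified in HEPG2 cells exposed to compounds and 500 pg/mL final TGF-beta for 18 h at 37 degrees C; unstimulated wells defined full inhibition.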
HepG2 viability: HepG2 cytotoxicity, counter-screen for TGF-b inhibitors | HepG2 CAGA-GFP viability, ATP luminescence, 18 h | Potency, µM (titrated, usually from 46.1 µM), usual class: cytotoxic | hit rate 0.76% among 410,000 | AID 588856
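HepG2 CAGA-GFP cells (1000/well, DMEM with 1% FBS) received compound, then TGF-beta at 500 pg/mL final, and were incubated 18 hours at 37 degrees C. Viability was read by CellTiter-Glo luminescence. Media-only wells were set as complete cell-killing and DMSO as no toxicity.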
DT40 TDP1 no CPT: qHTS for Inhibitors of human tyrosyl-DNA phosphodiesterase 1 (TDP1): qHTS in cells in absence of CPT; DT40 Tdp1-/- hTDP1 cells, no CPT, ATP luminescence, 48 h; Potency, µM (highest dose often 46.2 µM), hits mostly inhibitors; hit rate 15% among 420,000; AID 686978, 2013; also: nearly all actives have a fitted effect of over 55% in size
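Cells were dispensed at 400 per well, compounds added by pin tool, plates incubated ≥48 hr at 37 °C, then CellTiter-Glo added for 30 min at room temperature before luminescence reading. Line: DT40 Tdp1-/- complemented with hTDP1; camptothecin omitted.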
HT1080 IDH1KD tx: toxicity to HT-1080 IDH1 knockdown cells (counter line); Potency, µM (doses to about 46.1 µM), hits mostly cytotoxic; AID 686971; HT-1080 IDH1 knockdown viability, ATP luminescence, 48 h; hit rate 2% among 360,000
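Using the IDH1-knockdown HT-1080 line run in the same batch and compound series as the NT line, viability after 48 h at 37 °C was determined by CellTiter-Glo luminescence and expressed as % activity.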
HT1080NT lethal: kills 2HG-producing HT-1080-NT fibrosarcoma cells; HT-1080-NT fibrosarcoma viability, CellTiter-Glo ATP luminescence, 48 h; Potency, µM (top dose mostly 46.1 µM), hits mostly cytotoxic; hit rate 1.6% among 360,000;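 also: NT is the 2HG producing partner of a matched IDH1 knockdown line; nearly all actives have a fitted effect of over 55% in size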
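Compounds were tested in concentration-response format on HT-1080-NT cells for 48 hours at 37 degrees C. Cell viability came from CellTiter-Glo luminescence; curves were classified by r2, response magnitude and activity.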
A number is an active result; - = inactive; ? = inconclusive; . = not tested or not shown; [ ] = remark or other dose. Calls follow the shape of the dose curve; as a rule, active = well fitted curve in the direction sought with a large enough effect; inconclusive = small, poorly fitted or top-dose-only effect, or another doubt; inactive = no such curve, though single readings can be large; an effect the other way counts as inactive or inconclusive.

SMILES | DT40 TDP1 CPT | TGFb inhibitor | HepG2 viability | DT40 TDP1 no CPT | HT1080 IDH1KD tx | HT1080NT lethal
COc1cc2c(cc1OC)C(=O)OC2 | - | . | . | - | . | .
O=C(Cc1ccccc1F)NCC1(N2CCOCC2)CCCCC1 | - | - | - | - | - | -
Cc1ccc(-c2nc3ccc(C)cn3c2Cc2ccccn2)cc1 | ? | . | . | 18µM | - | -
COc1ccc(CC(=O)Nc2cccc(SC)c2)cc1OC | 12µM | - | - | 9.2µM | - | -
COc1ccc(CNC(=O)CN2C(=O)NC(c3ccccc3)(c3ccccc3)C2=O)cc1 | ? | - | - | - | - | -
Cc1ccc(S(=O)(=O)N2[C@@H](CO)CO[C@H]2CC(=O)c2cccs2)cc1 | ? | . | . | ? | - | -
Cc1ccc(-c2c(C(=O)NNC(=S)NCC3CCCO3)csc2C)cc1 (stereo not drawn) | ? | - | - | 0.461µM | - | -
COCCCCCCCCCCCC(=O)O | -[4.12 µM] | . | . | -[4.12 µM] | . | .
C(=N\Nc1ccccn1)/c1ccc(N2CCOCC2)cc1 | 23.1µM | - | - | 16.4µM | - | -
CCn1c(COc2cccc(C)c2)nc2ccccc21 | ? | - | - | ? | - | -
CCn1cc(CCC(=O)NCc2cccc(OC)c2OC)c2ccccc21 | 18µM | ? | - | 16µM | - | -
COc1ccc(S(=O)(=O)N2CCCCC2)cc1NC(=O)C1CC1 | - | - | - | - | - | -[9.24 µM]
COc1ccc(NC(=O)CSc2nc3sc4c(c3c(=O)n2-c2ccc(OC)cc2)CCN(C)C4)cc1 | - | - | - | ? | - | -
Cc1ccccc1NC(=O)c1sc2nc(N3CCOCC3)c3c(c2c1N)CC(C)(C)OC3 | - | - | - | ? | . | .
COc1ccccc1-c1ccc2ncnc(NCCNC(C)=O)c2c1 | - | . | . | - | . | .
S=c1[nH]nc(C2CCCCC2)n1/N=C/C(Cl)=C\c1ccccc1 | - | ? | - | ? | - | -
O=C(COC(=O)c1c2c(nc3ccccc13)CCCC2)c1cccs1 | 29µM | - | - | ? | - | -
CCCc1nc2ccccc2c(=O)n1CCc1ccccc1 | 13µM | - | - | 9.2µM | - | -
COCCN=C1Sc2nc3ccc(C)cc3cc2CN1Cc1cccs1 | ? | - | - | 20.6µM | - | -
O=C(NCc1cccnc1)/C(=C/c1ccc(-c2cccc(C(F)(F)F)c2)o1)NC(=O)c1ccccc1 | 13µM | ? | - | 18µM | - | -
O=c1nc(/C=C/c2cccn2-c2ccc([N+](=O)[O-])cc2)cc(C(F)(F)F)[nH]1 | - | - | - | - | - | -
CC(C)CCNC(=O)c1onc(CSc2nc3ccccc3[nH]2)c1C(=O)NCCC(C)C | ? | ? | - | 16µM | - | -
CC(C)C[C@H]1CNC(=S)N1CC1CCCN1C[C@H](CC(C)C)N1C[C@H](CC(C)C)N(CC2CCCCCC2)C1=S (stereo partly drawn) | 18µM | - | - | 16µM | - | -
Cc1ccc(C(=O)c2oc3ccccc3c2NC(=O)c2cc(-c3cc(C)ccc3O)n[nH]2)cc1 | 16.4µM | - | - | 13µM | - | -
O=C(Cc1cccs1)NCc1ccc(F)cc1 | - | - | - | - | - | -
SMILES | DT40 TDP1 CPT | TGFb inhibitor | HepG2 viability | DT40 TDP1 no CPT | HT1080 IDH1KD tx | HT1080NT lethal
O=S(=O)(c1ccc(N2CCOCC2)c(Cl)c1)N1CCOCC1 | ? | - | - | - | - | -
Cc1ccc(C(=O)NCc2cccs2)cc1S(=O)(=O)N1CCCCC1 | - | ? | - | - | - | -
CCOc1ccc(CNn2cnnc2)cc1 | 16.4µM | - | - | ? | - | -
Cc1cccc(-c2nc3c4ccccc4nc(NCc4ccc(Cl)cc4)n3n2)c1 | - | - | - | - | . | .
COc1cc(NC(=O)CN2CCN(c3ccccc3O)CC2)c(C)cc1[N+](=O)[O-] | 12µM | ? | - | ? | - | -
CCOC(=O)C1=CCC(c2ccccc2Cl)N(S(=O)(=O)c2ccc(C)cc2)C1 (stereo not drawn) | 14.6µM | - | - | ? | - | -
CCN(c1cccc(C)c1)S(=O)(=O)c1ccc(-c2ccc(=O)[nH]n2)o1 | - | - | - | - | - | -
O=C(C[n+]1cccc(Br)c1)c1cc(Cl)ccc1Cl | ? | - | - | ? | . | .
CCOc1ccc(CCNC(=O)c2ccc3c(c2)N(Cc2ccc(F)cc2)CCS3)cc1 | ? | - | - | 14.6µM | . | .
CC1=C(C(=O)N(C(C)C)C(C)C)CC(CC(=O)NCc2cccc3ccccc23)C(=O)N1Cc1ccc(F)cc1 (stereo not drawn) | ? | ? | - | ? | ? | ?
O=S(=O)(O)Sc1ccccc1 | 23µM | - | - | 21µM | ? | -
Cc1oc(-c2ccc(Cl)cc2)nc1Cn1c(=O)cc(C)c2c(C)nn(-c3cccc(F)c3)c21 | - | - | - | - | . | .
Cc1noc(C)c1S(=O)(=O)N1CCN(C(c2ccccc2)c2ccc(Cl)cc2)CC1 (stereo not drawn) | ? | - | - | 13µM | - | -
COCc1ccc(CN2CCOc3ccc(C4=Cc5ccccc5C4)cc3C2)o1 | -[9.04 µM] | . | . | - | . | .
CCOc1ccc2[nH]c(=O)c(CN(CCN3CCCC3)C(=S)Nc3ccccc3OCC)cc2c1 | ? | 16µM | 14µM | 23µM | ? | ?
